Source: the supplement of paper PMC11417369
± gives the standard deviation of the averaged measurements. Over roughly 25,000 sequences, “ln(normalized median fluorescence intensity)” has its median near 8.6; the highest 2% begin near 10. The full list was thinned out, with the highest values kept by preference.

What follows are sequences tested on PfAP2-EXP AP2 domain (GST-tagged) (assay: gcPBM binding intensity (ln(normalized median fluorescence intensity)); higher = stronger DNA binding).
Outline: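 Using an Agilent 4 × 180k array, primer-extended double-stranded 36-bp intergenic genomic probes and negative controls were exposed for 1 h to GST-fused P. falciparum DNA-binding domains expressed in E. coli. Binding was carried out in 1× PBS with 1% milk, 0.2 mg/ml BSA, 0.5% salmon testes DNA and 0.03% Triton X-100, and protein was detected with Alexa488 anti-GST antibody and a 488 nm scan. Binding intensity is the highest Masliner-normalised natural-log median intensity across replicate spots of either probe orientation.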

Row | Sequence | gcPBM binding intensity (ln)
1 | TGCATACTTTTGTAAGTGCATAAAATCGTACCATGC | 8.71 ± 0.11
2 | TTAAAGGGAATGTATACACACGTTTCTCTATGTTAT [CACACA_site4793] | 8.59 ± 0.31
3 | TAAATAAATATATATACACACATATATATATATATA [CACACA_site598] | 10.1 ± 0.36
4 | ATATATATATATATATGTACACACATCAATCATATT [XGTACX_site4005] | 10.2 ± 0.54
5 | GAATATTCACATACTTGTACATATATATATATATAT [XGTACX_site7302] | 10.2 ± 0.68
6 | AAAAAAAAAAAAATTGCATGTAAATGAAATAATAAA [TGCATGCA_site116] | 8.89 ± 0.2
7 | AAATTCATATGAATTTGTACGGACATAAATATCTTC [XGTACX_site1838] | 8.62 ± 0.33
8 | TTCTATATATTTGGAAGTACATTATATTTATTTTTT [XGTACX_site3172] | 8.44 ± 0.33
9 | CAATTATTGTAATGCATGCACTGAATATAAAAAGAA | 10.3 ± 0.23
10 | TCTGGCATATAATATTGTACACATATATATATATAT [XGTACX_site8182] | 10.2 ± 0.33
11 | ATGTATGTGTATATATGTACATAATATATATCTTTT [XGTACX_site8666] | 8.65 ± 0.32
12 | AAATTAAAATATATATGTACATATATATATATATAT [XGTACX_site7844] | 10 ± 0.42
13 | TTAACAAAATATAGCACACATAAATATATATTTATG [CACACA_site351] | 8.66 ± 0.33
14 | AAGATGGTAAAGAATTGTACGCGCATATATATATTT [XGTACX_site3904] | 9.69 ± 0.42
15 | TCCCATAATATTAGTAGTACTATTAATATTTTCAGG [XGTACX_site4925] | 8.33 ± 0.42
16 | TATTAATTAAACCATACACACATAATTTTTTTATAA [CACACA_site843] | 8.21 ± 0.43
17 | ATACACACATATATGTGTACATATACATATATATAT [XGTACX_site6744] | 9.53 ± 0.32
18 | TATTATTTTTTAAATTGTACAATAAATTATAAAAGG [XGTACX_site1162] | 8.41 ± 0.39
19 | AAAAAAAAAAAACACACACACACACTAATATATAAA [CACACA_site8302] | 8.47 ± 0.56
20 | ATAATACGAATTTGTAGTACATTTATAATAACATGA [XGTACX_site2614] | 8.37 ± 0.17
21 | AAAATAATAATAGGCACACATATATATATATATATA [CACACA_site2058] | 10.1 ± 0.33
22 | TCTTATTCAAACGTAAAACGAAGAAGAAAAAAAAAA [CACACA_negctrl_site149] | 8.49 ± 0.41
23 | ATATATGATGTATTTGTGCACATATATATATTATTA [GTGCAC_site9471] | 8.75 ± 0.028

Row | Sequence | gcPBM binding intensity (ln)
24 | CATACACCCATACATACACACATACATATATATATA [CACACA_site8591] | 9.895 ± 0.064
25 | AAAAAAAAAAAAGAAAAATATATATATAAATAAATA [GTGCAC_negctrl_site569] | 8.29 ± 0.67
26 | AAAAAAAAAATTCATTGTACATATATATATATATAT [XGTACX_site8346] | 10.2 ± 0.22
27 | AATATATGTAAATGGACACACACATATATATATATA [CACACA_site9220] | 10 ± 0.28
28 | TGTATAATCATATATACACACACATATATATATATA [CACACA_site8674] | 10.1 ± 0.24
29 | ATATATATATATTTATGTACATATATTTTTTTTTTT [XGTACX_site8558] | 9.73 ± 0.28
30 | TATATATATATATATTGTACATATTGTATATATTGT [XGTACX_site3212] | 9.98 ± 0.21
31 | TATATATACATATACACACATACGTACATACATATA [CACACA_site3585] | 8.75 ± 0.31
32 | ATATATAATTAATTTTGTACACATAAAAAAAAAAAT [XGTACX_site6647] | 8.59 ± 0.42
33 | TATTAAAATTAAAAAAAAAAAAAAAAGCAATAAAAA [XGTACX_negctrl_site426] | 8.33 ± 0.71
34 | CATACCTTTTAATGTACACACATTTCTTTTTTGTTA [CACACA_site892] | 8.88 ± 0.28
35 | ATATATATATATATATGTACATACATACAATCATAT [XGTACX_site6410] | 10.3 ± 0.45
36 | AATGTGCTCGCTATTACACACTCATTGGGATAAACT [CACACA_site7043] | 8.56 ± 0.4
37 | TATATATATATATATACACACATATATATATTTATA [CACACA_site627] | 10.3 ± 0.18
38 | AACATTATAGGACACACACACACATATATATATATA [CACACA_site4721] | 10.3 ± 0.13
39 | GTAATATATACAAAATGTACAAAACAATAACATGAT [XGTACX_site8575] | 8.8 ± 0.39
40 | ACATATTAATTATAAAGTACATATATATATATATAT [XGTACX_site4540] | 10.3 ± 0.18
41 | CTACATAAAAAAATATGTACATATATATATATATAT [XGTACX_site667] | 10 ± 0.46
42 | CATTTCTATATAAGCACACACGTGGAATTTTTTTTT [CACACA_site5537] | 8.7 ± 0.26
43 | TACATACATAAACACACACACACATATATATATATA [CACACA_site8953] | 10.1 ± 0.35
44 | CGAAATCATATGTACACACACATATATATATATATA [CACACA_site2151] | 10.2 ± 0.62
45 | GAAATTATGTAAAAAAGTACTAACATACATATATAT [XGTACX_site1794] | 8.61 ± 0.32
